Drawing on ChEMBL document CHEMBL3988442, “University of Dundee, Small-Polar-MMV Screening Library” (2021), this text covers Percent Effect for 10 compounds.

For some assays here: Entries with a potency or affinity are not part of this list.

Holding throughout (set-up): scale not given: direction of the effect not stated beside the values
Assay [1] has as its target Protein translocase subunit SecA (Escherichia coli (strain K12)) (UniProt P10408). Description: Assay to Identify E. coli SecA ATPase Inhibitors. In kind it is functional. The settings on record: 30 µM.
In assay [2] the target is T1, Ubiquitin-activating enzyme e1, putative (Leishmania donovani (strain BPK282A1)) (UniProt E9BSI1).
T1 sequence (whole entry): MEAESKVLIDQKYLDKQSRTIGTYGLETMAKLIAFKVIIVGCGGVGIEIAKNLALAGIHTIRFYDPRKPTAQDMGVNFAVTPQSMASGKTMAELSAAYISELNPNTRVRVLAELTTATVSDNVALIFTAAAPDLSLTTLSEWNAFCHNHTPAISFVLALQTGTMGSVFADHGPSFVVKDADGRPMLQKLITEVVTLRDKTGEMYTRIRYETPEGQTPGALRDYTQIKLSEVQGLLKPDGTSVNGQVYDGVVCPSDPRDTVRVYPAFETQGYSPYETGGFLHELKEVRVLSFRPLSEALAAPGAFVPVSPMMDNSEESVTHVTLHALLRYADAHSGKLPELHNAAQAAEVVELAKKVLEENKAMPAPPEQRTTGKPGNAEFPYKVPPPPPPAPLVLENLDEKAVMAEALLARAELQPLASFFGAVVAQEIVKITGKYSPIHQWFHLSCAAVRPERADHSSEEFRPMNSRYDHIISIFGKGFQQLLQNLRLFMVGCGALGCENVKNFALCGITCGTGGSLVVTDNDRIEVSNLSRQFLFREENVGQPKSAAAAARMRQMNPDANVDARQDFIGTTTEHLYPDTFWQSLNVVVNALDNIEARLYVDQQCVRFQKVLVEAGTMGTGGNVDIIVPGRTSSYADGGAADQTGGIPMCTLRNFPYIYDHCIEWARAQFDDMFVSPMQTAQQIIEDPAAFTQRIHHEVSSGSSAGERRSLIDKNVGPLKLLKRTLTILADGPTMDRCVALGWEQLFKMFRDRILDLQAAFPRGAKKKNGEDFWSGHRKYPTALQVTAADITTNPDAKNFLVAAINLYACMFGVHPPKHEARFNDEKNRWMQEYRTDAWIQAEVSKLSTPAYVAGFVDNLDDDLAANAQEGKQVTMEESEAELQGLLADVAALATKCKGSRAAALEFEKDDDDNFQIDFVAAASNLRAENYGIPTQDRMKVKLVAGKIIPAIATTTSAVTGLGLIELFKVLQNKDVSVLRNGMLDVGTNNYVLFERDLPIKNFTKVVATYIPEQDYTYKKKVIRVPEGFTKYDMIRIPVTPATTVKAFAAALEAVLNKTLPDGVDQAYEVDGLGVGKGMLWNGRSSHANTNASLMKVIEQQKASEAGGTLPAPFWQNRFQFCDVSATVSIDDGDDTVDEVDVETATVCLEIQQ
Description: Leishmania donovani Ubiquitin Activating Enzyme (LdE1). The format is functional. To be noted: 30 µM.

Assay [3] has as its target AMP-activated protein kinase, AMPK (Homo sapiens) (UniProt P54646+O43741+P54619+Q9UGJ0+Q9Y478+Q13131+Q9UGI9). The assay is described as follows: AMP-dependent Kinase enzyme assay. An in vitro enzyme assay that detects ADP turnover that is directly proportional to AMPK activity. This uses naive AMPK that is activated during the assay with MK-8722. The format is functional. The settings on record: 30 µM.

Assay [4] has as its target Sialic acid-binding Ig-like lectin 9 (Homo sapiens) (UniProt Q9Y336). Description: Hs-Siglec9 ALPHAscreen SOP 20170721. To be noted: 10 µM. On the technique in general: Bead proximity is the source of the signal in Alpha formats.
The subject of another assay is Trypanosoma cruzi. Description: Trypanosoma cruzi phosphomannomutase and mannose-1-phosphate guanylyltransferase assay. The format is functional. The settings on record: 10 µM.
The target of assay [5] is T2, Arginase-2, mitochondrial (Homo sapiens) (UniProt P78540).
T2 sequence (whole entry): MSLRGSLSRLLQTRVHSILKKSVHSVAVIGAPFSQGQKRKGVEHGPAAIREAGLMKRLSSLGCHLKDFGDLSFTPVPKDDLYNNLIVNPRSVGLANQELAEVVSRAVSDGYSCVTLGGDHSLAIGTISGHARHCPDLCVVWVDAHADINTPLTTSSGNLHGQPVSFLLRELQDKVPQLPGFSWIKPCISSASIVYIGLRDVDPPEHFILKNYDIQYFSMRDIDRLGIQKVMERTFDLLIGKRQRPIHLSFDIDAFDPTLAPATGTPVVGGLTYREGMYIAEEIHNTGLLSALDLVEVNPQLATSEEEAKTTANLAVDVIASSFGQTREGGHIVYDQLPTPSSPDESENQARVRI
Description: in vitro enzyme assay to detect the production of urea directly proportional to the activity of Arginase II. Further: in the data most compounds retested in dose-response had high values. In kind it is functional. To be noted: 33.3 µM.

Assay [6] has as its target T3, Proteasome subunit beta (Trypanosoma cruzi) (UniProt O96673).
T3 sequence (whole entry): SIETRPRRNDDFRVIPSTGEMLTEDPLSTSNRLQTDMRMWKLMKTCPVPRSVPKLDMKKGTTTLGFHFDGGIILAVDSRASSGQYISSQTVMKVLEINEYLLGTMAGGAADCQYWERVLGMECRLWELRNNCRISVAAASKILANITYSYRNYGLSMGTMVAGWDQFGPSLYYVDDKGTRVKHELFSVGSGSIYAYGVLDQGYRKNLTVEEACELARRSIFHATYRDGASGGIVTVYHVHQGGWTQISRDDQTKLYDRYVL
Description: Trypanosoma cruzi proteasome chymotrypsin-like activity (TcProtChymo) assay. Further: in the data most compounds retested in dose-response had high values. The format is functional. The settings on record: 9.37 µM.

For another assay, the species on record is Homo sapiens. The assay is described as follows: To identify inhibition of the IFN signalling (Jak-Stat) pathway via expression of an eGFP reporter gene under the control of an IFN-stimulated response element (ISRE) containing MxA promoter. The format is functional. The settings on record: 30 µM. Background: A reporter such as luciferase makes a cellular process visible.

Assay [7] concerns the target T4, Tyrosyl-tRNA synthetase, putative (Trypanosoma cruzi (strain CL Brener)) (UniProt Q4DSP6).
T4 sequence (whole entry): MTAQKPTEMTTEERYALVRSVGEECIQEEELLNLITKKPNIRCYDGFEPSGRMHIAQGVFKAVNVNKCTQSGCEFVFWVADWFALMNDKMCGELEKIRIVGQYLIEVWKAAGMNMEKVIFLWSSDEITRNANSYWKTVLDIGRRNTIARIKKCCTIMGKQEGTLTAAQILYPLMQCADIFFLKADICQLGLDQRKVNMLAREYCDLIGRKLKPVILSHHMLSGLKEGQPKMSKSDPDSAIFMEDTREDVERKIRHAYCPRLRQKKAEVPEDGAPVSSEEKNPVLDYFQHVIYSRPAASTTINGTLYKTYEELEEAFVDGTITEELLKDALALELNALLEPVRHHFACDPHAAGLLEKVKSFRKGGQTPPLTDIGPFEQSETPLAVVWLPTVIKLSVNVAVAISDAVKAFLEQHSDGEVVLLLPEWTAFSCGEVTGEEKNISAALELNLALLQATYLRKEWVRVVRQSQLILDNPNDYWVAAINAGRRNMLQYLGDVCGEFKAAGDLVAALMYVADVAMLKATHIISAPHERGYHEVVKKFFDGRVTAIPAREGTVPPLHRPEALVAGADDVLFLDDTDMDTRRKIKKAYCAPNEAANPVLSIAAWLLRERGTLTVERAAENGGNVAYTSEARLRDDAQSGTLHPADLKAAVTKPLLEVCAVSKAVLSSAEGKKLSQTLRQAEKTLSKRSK
Description: Trypanosoma cruzi tyrosyl tRNA synthetase (TcYRS) _High Tyrosine SOP. Further: in the data most compounds retested in dose-response had high values. In kind it is functional. To be noted: 30 µM.

The target of assay [8] is T4, Tyrosyl-tRNA synthetase, putative (Trypanosoma cruzi (strain CL Brener)). The assay is described as follows: Trypanosoma cruzi tyrosyl tRNA synthetase (TcYRS) SOP. The format is functional. The settings on record: 30 µM.
For assay [9], the target named is Chromo domain-containing protein 1 (Saccharomyces cerevisiae (strain ATCC 204508 / S288c) (Baker's yeast)) (UniProt P32657). Description: ScCHD-1 Enzyme Inhibition Assay. Further: in the data most compounds retested in dose-response had high values. The format is functional. To be noted: 30 µM.
Chain of Chromo domain-containing protein 1 (Saccharomyces cerevisiae (strain ATCC 204508 / S288c) (Baker's yeast)) (P32657 whole entry, the tested form may be a part): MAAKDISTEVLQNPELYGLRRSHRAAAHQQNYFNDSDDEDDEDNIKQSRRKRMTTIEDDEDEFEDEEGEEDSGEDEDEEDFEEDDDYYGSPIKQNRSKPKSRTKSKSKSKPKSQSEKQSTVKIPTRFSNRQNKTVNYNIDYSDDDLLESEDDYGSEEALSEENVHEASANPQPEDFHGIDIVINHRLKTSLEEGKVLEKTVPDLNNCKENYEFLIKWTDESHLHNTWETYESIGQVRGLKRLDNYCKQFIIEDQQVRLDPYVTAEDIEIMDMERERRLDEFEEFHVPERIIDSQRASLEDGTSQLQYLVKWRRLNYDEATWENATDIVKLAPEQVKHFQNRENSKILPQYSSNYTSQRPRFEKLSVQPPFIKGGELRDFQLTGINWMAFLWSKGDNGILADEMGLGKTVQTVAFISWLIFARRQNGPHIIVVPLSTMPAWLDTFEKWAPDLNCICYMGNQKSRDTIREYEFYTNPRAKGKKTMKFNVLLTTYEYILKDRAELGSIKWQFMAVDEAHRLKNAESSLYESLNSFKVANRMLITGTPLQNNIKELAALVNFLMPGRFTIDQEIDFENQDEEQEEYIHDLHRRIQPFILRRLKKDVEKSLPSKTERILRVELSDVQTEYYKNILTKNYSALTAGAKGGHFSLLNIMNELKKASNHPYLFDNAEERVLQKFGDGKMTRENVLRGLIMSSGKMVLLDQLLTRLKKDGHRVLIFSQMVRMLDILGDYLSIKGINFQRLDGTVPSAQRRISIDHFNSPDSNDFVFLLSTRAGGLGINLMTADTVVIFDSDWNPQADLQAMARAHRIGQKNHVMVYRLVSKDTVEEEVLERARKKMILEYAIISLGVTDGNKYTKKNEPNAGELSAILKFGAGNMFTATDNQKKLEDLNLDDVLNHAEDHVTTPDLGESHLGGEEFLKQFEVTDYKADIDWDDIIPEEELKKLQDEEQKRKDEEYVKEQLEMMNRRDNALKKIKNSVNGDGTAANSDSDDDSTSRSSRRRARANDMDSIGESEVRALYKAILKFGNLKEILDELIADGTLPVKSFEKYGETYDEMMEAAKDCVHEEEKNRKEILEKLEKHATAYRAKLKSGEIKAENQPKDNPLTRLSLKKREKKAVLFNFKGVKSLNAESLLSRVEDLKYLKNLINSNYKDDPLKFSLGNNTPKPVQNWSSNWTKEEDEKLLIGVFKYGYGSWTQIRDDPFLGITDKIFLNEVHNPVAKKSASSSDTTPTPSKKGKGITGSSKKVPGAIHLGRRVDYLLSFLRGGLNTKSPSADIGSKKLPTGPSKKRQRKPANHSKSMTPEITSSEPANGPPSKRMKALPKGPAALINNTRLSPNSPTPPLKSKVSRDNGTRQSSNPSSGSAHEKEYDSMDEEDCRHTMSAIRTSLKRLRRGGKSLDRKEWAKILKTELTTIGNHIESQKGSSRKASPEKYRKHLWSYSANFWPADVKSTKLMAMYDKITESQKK

Chain of Sialic acid-binding Ig-like lectin 9 (Homo sapiens) (Q9Y336 whole entry): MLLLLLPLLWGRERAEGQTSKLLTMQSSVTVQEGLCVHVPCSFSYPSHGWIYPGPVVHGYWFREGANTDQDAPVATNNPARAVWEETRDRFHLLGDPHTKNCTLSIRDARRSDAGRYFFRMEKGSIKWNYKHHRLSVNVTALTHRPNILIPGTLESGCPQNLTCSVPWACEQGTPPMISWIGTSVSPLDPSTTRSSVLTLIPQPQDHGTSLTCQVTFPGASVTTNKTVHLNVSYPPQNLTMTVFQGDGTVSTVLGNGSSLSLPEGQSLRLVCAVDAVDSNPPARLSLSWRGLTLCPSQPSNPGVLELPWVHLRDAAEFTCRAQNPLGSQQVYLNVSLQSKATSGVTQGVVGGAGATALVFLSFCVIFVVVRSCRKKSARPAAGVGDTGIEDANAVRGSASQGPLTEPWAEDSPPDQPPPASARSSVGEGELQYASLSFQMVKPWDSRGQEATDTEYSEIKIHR
Chain of Protein translocase subunit SecA (Escherichia coli (strain K12)) (P10408 whole entry): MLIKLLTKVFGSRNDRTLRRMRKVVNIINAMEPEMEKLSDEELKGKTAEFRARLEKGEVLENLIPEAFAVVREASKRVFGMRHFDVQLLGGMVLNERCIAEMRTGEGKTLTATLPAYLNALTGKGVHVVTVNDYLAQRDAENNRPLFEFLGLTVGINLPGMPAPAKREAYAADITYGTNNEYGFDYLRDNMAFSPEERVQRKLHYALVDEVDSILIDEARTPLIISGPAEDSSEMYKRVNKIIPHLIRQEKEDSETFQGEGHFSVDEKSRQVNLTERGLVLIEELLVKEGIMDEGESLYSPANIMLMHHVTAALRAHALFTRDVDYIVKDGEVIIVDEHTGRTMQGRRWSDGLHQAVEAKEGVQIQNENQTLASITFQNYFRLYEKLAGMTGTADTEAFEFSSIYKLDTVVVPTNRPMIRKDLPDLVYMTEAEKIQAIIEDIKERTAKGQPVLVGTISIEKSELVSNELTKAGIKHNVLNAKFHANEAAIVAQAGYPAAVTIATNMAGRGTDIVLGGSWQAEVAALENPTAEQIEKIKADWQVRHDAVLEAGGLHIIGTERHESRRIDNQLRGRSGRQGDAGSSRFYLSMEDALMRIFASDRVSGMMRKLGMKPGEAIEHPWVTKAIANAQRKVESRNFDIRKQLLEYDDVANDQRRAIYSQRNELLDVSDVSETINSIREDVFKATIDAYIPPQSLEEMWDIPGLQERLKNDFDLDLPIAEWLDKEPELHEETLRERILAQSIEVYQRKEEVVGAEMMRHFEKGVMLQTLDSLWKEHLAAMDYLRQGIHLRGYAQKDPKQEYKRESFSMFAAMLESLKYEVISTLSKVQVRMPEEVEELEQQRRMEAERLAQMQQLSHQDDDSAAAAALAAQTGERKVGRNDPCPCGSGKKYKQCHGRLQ

`COc1ccc2c(c1)CCN(CCC(=O)O)CC2`: the Percent Effect in assay [1] is 0.2%; in [2], 16.2%; in [3], -5.1%; in assay [4] it was 15.3%; with Trypanosoma cruzi, 1.74%; in assay [5], 1.91%. In addition, the Percent Effect is 13.6% in assay [6]; 6.58% in the assay filed under Homo sapiens; 5.82% in [7]; 17.1% in assay [8]; -1.92% in assay [9].
`O=C(C1CC1)N1CCC(c2nc(O)c3c(n2)CCN(C2CCCC2)C3)C1` (stereo not given): the Percent Effect in [1] is -5.51%; in assay [2], 13.3%; in [3], 6.57%; in assay [4], -6.26%; with Trypanosoma cruzi, -4.33%; in assay [5] it was 1.17%. Further, the Percent Effect in [6] was 5.55%; in the assay filed under Homo sapiens it was 11.8%; in [7], 1.06%; in assay [8], 6.41%; in assay [9], -7.54%.
As to `Cc1cc(CN2CCN(CC(O)C(C)(C)C)CC2)no1` (stereo not given), the Percent Effect in assay [1] is 0.683%; in assay [2], 15.2%; in [3], -2.9%; in assay [4], 10.4%; with Trypanosoma cruzi it was 4.63%; in [5] it was 1.52%. Moreover, the Percent Effect was 4.83% in assay [6]; 14.7% in the assay listed under Homo sapiens; 5.42% in [7]; 16.5% in assay [8]; -5.62% in assay [9].
`CC1=Nc2c(c(=O)[nH]n2C(C)C)C(c2ccc(F)c(F)c2)S1` (stereo not given): the Percent Effect in assay [1] was -5.53%; in assay [2] it was -6.67%; in assay [3] it was 8.28%; in assay [4], 12.2%; in the assay on Trypanosoma cruzi, -0.197%; in assay [5], 1.58%. In addition, the Percent Effect in assay [6] was determined as 9.8%; in the assay listed under Homo sapiens it was 34%; in assay [7], 18%; in [8], 20.5%; in assay [9], 2.07%.
For the compound `N#Cc1ccc(F)c(CN2CCCC2Cn2cnc3ccccc32)c1` (stereo not given), the Percent Effect in assay [1] is -4.77%; in assay [2], -5.41%; in [3] it was -0.578%; in assay [4] it was -0.466%; in the assay with Trypanosoma cruzi it was -3.81%; in [5], -0.924%. The Percent Effect in assay [6] was 6.46%; in the assay filed under Homo sapiens it was 22.9%; in assay [7], 1.98%; in [8] it was -6.1%; in assay [9] it was 5.03%.
In the case of `Cc1occc1C(=O)N1CCC2(CC1)NC(=O)CC2c1cnn(C)c1` (stereo not given), the Percent Effect in assay [1] is -3.16%; in [2] it was 10.8%; in assay [3], -0.0675%; in assay [4] it was -1.75%; in the assay with Trypanosoma cruzi, 1.86%; in [5], 7.33%. For the same compound, the Percent Effect in assay [6] was 9.41%; in the assay listed under Homo sapiens, -9.35%; in [7] it was 0%; in assay [8], 12.8%; in assay [9], 0.845%.
On to `CC(=O)N(Cc1noc(C)n1)C1CCN(Cc2ccncc2Cl)C1` (stereo not given), for which the Percent Effect in assay [1] is -3.16%; in [2] it was 16.5%; in assay [3] it was -1.3%; in assay [4] it was 0.699%; in the assay with Trypanosoma cruzi it was -1.95%; in [5], 2.8%. The Percent Effect is 12.5% in assay [6]; 8.22% in the assay listed under Homo sapiens; 3.12% in assay [7]; 12.7% in [8]; -16% in [9].
With `COc1ccc(CNC(C)c2ccc3[nH]c(=O)[nH]c3c2)cc1` (stereo not given), the Percent Effect in assay [1] is 0.617%; in assay [2], -5.41%; in assay [3] it was -4.65%; in [4], 13.3%; with Trypanosoma cruzi it was 1.23%; in [5], -6.81%. Moreover, the Percent Effect was 0.36% in assay [6]; 22.4% in the assay listed under Homo sapiens; 1.48% in [7]; 1.24% in assay [8]; -9.21% in assay [9].
For the compound `FC(F)(F)C1CCCn2c(CNCc3ccsc3)nnc21` (stereo not given), the Percent Effect is -2.76% in assay [1]; 2.67% in [2]; -9.01% in assay [3]; 4.99% in assay [4]; 2.63% in the assay with Trypanosoma cruzi; 1.56% in [5]. Also, the Percent Effect is 20.2% in assay [6]; -14.2% in the assay filed under Homo sapiens; 9.29% in [7]; 18.5% in [8]; -3.87% in assay [9].
On to `CCn1nc(CC(C)C)cc1C(=O)NCCn1cccc1`, for which the Percent Effect was -6.33% in [1]; -1.39% in [2]; 1.75% in [3]; 1.17% in assay [4]; -3.01% with Trypanosoma cruzi; -3.09% in assay [5]. Besides, the Percent Effect in assay [6] was 11.6%; in the assay filed under Homo sapiens, -24.3%; in assay [7], 0%; in assay [8], -2.56%; in assay [9], 1.57%.
